Data: ChEMBL document CHEMBL3433997, “St. Jude Leishmania screening dataset” (2016)

Key:
Format in all cases: functional
[1] = target: Solute carrier family 2, facilitated glucose transporter member 1 (Homo sapiens) (UniProt P11166); test: ST_JUDE_LEISH: Cytotoxicity at 2uM final concentration against transgenic Leishmania Mexicana promastigotes LmGLUT1 that are glucose transport deficient and complemented with the human glucose transporter GLUT1. Activity is measured by DNA content using SYBR green in vitro
Chain of Solute carrier family 2, facilitated glucose transporter member 1 (Homo sapiens) (P11166 whole entry): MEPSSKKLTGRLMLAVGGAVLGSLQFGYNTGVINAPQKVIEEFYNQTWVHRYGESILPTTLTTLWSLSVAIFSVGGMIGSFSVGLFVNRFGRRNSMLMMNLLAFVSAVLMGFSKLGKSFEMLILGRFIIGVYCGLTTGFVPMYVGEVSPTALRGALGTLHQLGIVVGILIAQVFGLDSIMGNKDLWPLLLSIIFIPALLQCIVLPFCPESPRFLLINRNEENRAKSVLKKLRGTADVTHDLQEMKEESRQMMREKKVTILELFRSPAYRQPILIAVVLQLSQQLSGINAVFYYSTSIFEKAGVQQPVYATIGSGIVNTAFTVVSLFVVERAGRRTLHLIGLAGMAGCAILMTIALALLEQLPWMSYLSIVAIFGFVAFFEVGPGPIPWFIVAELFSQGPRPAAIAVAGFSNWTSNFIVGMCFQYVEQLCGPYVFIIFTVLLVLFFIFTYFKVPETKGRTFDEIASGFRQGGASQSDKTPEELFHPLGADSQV

[2] = target: Hexose transporter 1 (Plasmodium falciparum) (UniProt O97467); test: ST_JUDE_LEISH: Cytotoxicity at 2uM final concentration against transgenic Leishmania Mexicana promastigotes LmPfHT that are glucose transport deficient and complemented with the Plasmodium falciparum hexose transporter. Activity is measured by DNA content using SYBR green in vitro
[3] = target: Glucose transporter (Leishmania mexicana) (UniProt O61059); test: ST_JUDE_LEISH: Cytotoxicity at 2uM final concentration against transgenic Leishmania Mexicana promastigotes LmGT2 that are glucose transport deficient and complemented with the L. Mexicana glucose transporter 2. Activity is measured by DNA content using SYBR green in vitro

SMILES	inhibition [1] [%]	inhibition [2] [%]	inhibition [3] [%]
c1ccc(CNCc2ccc(-c3ccc(-c4nc5ccccc5[nH]4)cc3)cc2)cc1	20.4	12.9	10
O=C(Nc1ccc(-c2ccc(-c3nc4cc(C(F)(F)F)ccc4[nH]3)s2)cc1)c1ccoc1	0.13	-0.79	-1.02
Cc1cc(N[C@@H](Cc2ccccc2)C(=O)NCc2cccc(F)c2)nc(NCc2ccccc2C)n1	5.14	4.67	3.17
COc1cc(C(=O)N2CCOC(CCN3CCc4c(c5ccccc5n4C)C3)(c3ccc(Cl)c(Cl)c3)C2)cc(OC)c1OC (stereo not given)	-0.35	0	-1.26
CC(C)Cn1c(Sc2ccc(C#N)c([N+](=O)[O-])c2)nnc1-c1ccccc1Cl	3.45	4.02	-0.31
CC(C)C1=CC(=NOS(=O)(=O)c2ccccc2)C=C(C(C)C)C1=O	0.62	4.11	-0.38
O=C1CC(C(=O)O)CC(=O)N1	-3.7	-2.75	-0.61
Cc1ccc(C(=O)Nc2ccc(Nc3ccnc4cc(-c5ccncc5)ccc34)cc2O)cc1	-0.09	-0.05	1.37
Cc1cc(-c2ccc(CNC3Cc4ccccc4C3)cc2)ccc1S(=O)(=O)NCCN1CCCC1	30.9	30.9	3.47
O=C(N[C@H]1CCN(Cc2ccc(OCCCN3CCCCC3)cc2)C1)c1ccc2ccccc2c1	4.56	6.47	2.1
COc1ccc2ncc(Cl)c(N3CCC(CCNCc4ccc5c(n4)NC(=O)CS5)CC3)c2c1	2.36	0.92	3.01
Clc1cc(Nc2ccnc3ccc(Br)cc23)ccc1Oc1ccc(Cl)c2ccccc12	3.45	3.8	2.81
CC1(C)NC(N)=NC(=N)N1OCc1cccs1	10.6	7.52	7.36
COc1ccc(-c2cccc(NC(=O)c3cccc(Cl)c3)c2)cc1CN1CCCC1	7.71	5.81	-1.22
COc1ccc(Nc2ncc(C#N)c(Nc3ccccc3C(N)=O)n2)cc1N1CCN(C)CC1	15.8	18.1	9.63
COc1ccc(CON2C(=N)N=C(N)NC2(C)C)cc1OC	-1.03	-1.38	-0.13
Cc1ccc(C(c2nnnn2C2CCCC2)N(Cc2ccco2)Cc2ccccc2Cl)cc1 (stereo not given)	9.7	9.7	8.53
O=C(Nc1ccc(Cl)cc1F)NC1CCN(CCCCCNC(=O)C2CC2c2ccc(Cl)c(Cl)c2)CC1 (stereo not given)	1.08	0.8	3.62
Oc1cc(-c2cccc(C(F)(F)F)c2)nc(Nc2ccc(Cl)c(Cl)c2)n1	0.75	0.89	0.9
O=C1NC(=S)N/C1=C/C=C/c1ccc([N+](=O)[O-])o1	27.9	30.9	5.12
Cc1ccc(NC(=O)c2cccc(N3CCN(c4ccncc4)CC3)c2)cc1F	10.8	9.25	15.6
CC1CN(c2ncc(-c3ccc(CNC4Cc5ccccc5C4)cc3)cn2)CC(C)N1 (stereo not given)	2.69	2.64	0.64
CCN(CC)CCN(Cc1ccc(-c2ccc(C(F)(F)F)cc2)cc1)C(=O)Cn1c(CCc2ccc(F)c(F)c2F)nc(=O)c2ccccc21	8.82	7.31	10.2
Cc1cccc(Nc2nc(N)c3ccccc3n2)c1	20.9	16.5	5.71

SMILES	inhibition [1] [%]	inhibition [2] [%]	inhibition [3] [%]
CC(C)(C)c1ccc(NC(=O)c2ccc(CN3CCCN(Cc4cccc(C#N)c4)CC3)cc2)cc1	6.54	7.31	4.99
O=C(CCC1CCCCC1)NCCNc1cccc2ccccc12	-0.06	-0.34	-3.97
Cc1nc(-c2ccc(C#N)cc2)sc1C(=O)NCCCCN1CCC(c2ccc3c(c2OCCO)CCCC3)CC1	6.87	6.02	3.7
O=C(NCC1CCC(C(=O)NC2CCCc3ccccc32)CC1)c1ccc(O)c(-c2cccc([N+](=O)[O-])c2)c1 (stereo not given)	3.94	2.12	2.39
O=C(Nc1cccc(-c2ccc(-c3nc4cc(C(F)(F)F)ccc4[nH]3)cc2)c1)c1ccncc1	6.22	0.73	5.09
O=C(NCc1ccc2c(c1)OCO2)c1nn(CCN2CCC(N3CCCC3)CC2)cc1-c1ccc(Cl)c(Cl)c1	2.53	0.54	0.75
CC1(C)N=C(N)N=C(N)N1OCc1ccc2ccccc2c1	8.29	7.22	6.67
COCCOCCOCCn1ccc2c3c(N)nc(N)nc3ccc21	4.65	1.94	2.29
CCOC(=O)c1ccc(NC(=O)NC2CCN(CCCCCNC(=O)/C=C/c3ccc(Cl)c(Cl)c3)C2)cc1 (stereo not given)	2.05	0	0.92
O=C(Nc1ccc(-c2nc3ccccc3[nH]2)cc1)c1cnc(Cl)c(Cl)c1	0.44	-0.34	2.62
Brc1ccsc1-c1nc(NC2CCN(Cc3ccccc3)CC2)no1	-0.23	5.86	-0.38
N=C(N)Nc1nc(-c2cccc(NC(=O)NCCc3c[nH]c4ccc(OCc5ccccc5)cc34)c2)cs1	0.6	1.4	0.56
CCCN(CCC)C(=O)c1cc(C(=O)N[C@@H](Cc2ccccc2)[C@H](O)CNC(C)(C)c2cccc(C(F)(F)F)c2)cc(N2CCCCS2(=O)=O)c1	-1.43	4.18	-1.54
Cc1cccc(-c2nc3cc(NC(=O)c4ccc([N+](=O)[O-])o4)ccc3o2)c1	6.53	7.69	2.04
CC(C)NCc1ccc(-c2ccc(CN3CCCC(c4ccccc4)C3)cc2)c(C(=O)NCC2CCCCC2)c1 (stereo not given)	-0.28	-0.36	-6.06
CCN(Cc1ccc(-c2ccc(C(F)(F)F)cc2)cc1)C(=O)Cn1c(SCc2cccc(F)c2F)cc(=O)c2cc(CN3CCCCC3)ccc21	0.46	0.7	5.02
CN1CC[C@@H](Oc2cc(NC(=O)Nc3ccccc3Br)ccc2Cl)C1	4.94	3.71	2.59
CC(C)c1ccc(NC(=O)c2cccc(CN3CCCN(CC4CCCCC4)CC3)c2)cc1	11.7	7.21	9.65
Cc1cccc(OCC2CCN(c3ncc(C(=O)NC4CC4)cc3Cl)CC2)c1	0.26	5.86	2.26
CN1C(=CC(=O)NC(=O)c2ccccc2)C(C)(C)c2ccccc21	0.52	0.41	0.4
O=C(/C=C/c1ccc(Cl)c(Cl)c1)NCCCCCCN1CCN(C(=O)Nc2ccc(Cl)c(C(F)(F)F)c2)CC1	4.18	4.06	-1.95
Cc1cccc2nc(-c3ccc(-c4cccc(CN5CCCC5CN)c4)s3)[nH]c12 (stereo not given)	2.06	-0.2	-0.03
O=C(NC1CCN(CCC[C@]2(c3ccc(Cl)c(Cl)c3)CCCN(C(=O)c3ccccc3)C2)CC1)c1ccc(Cl)cc1	-0.59	-1.27	-2.33
Cc1cc2nc(-c3ccc(C(=O)NCc4ccc(C(C)(C)C)cc4)cc3)[nH]c2cc1C	3.51	2.34	-0.6

SMILES	inhibition [1] [%]	inhibition [2] [%]	inhibition [3] [%]
CCOc1cc2ncnc(Nc3ccc(OCc4ccccc4F)c(Cl)c3)c2cc1OCC	-0.1	2.22	0.76
COc1ccc2ncc(F)c(CCN3CC4CCCC4(CNCc4ccc5c(n4)NC(=O)CS5)C3)c2n1 (stereo not given)	1.18	1.32	0.3
COc1cccc(C(=O)Nc2ccc(-c3nc4ccccc4[nH]3)cc2)c1	3.48	1.76	0.31
CN1CCC(Oc2ccc(CN3CC[C@H](NC(=O)c4ccc(Cl)c(F)c4)C3)c3ccccc23)C1 (stereo not given in full)	0.38	3.36	2.67
CC(C)(C)c1ccc2oc(=O)n(C3CCN(C(=O)c4ccc([N+](=O)[O-])o4)CC3)c2c1	5.8	10.9	0.29
Cc1cccc(C)c1C1CCN(C2CCC(NC(=O)/C=C/c3ccccc3)CC2)CC1 (stereo not given)	5.77	5.67	5.46
CC(=O)c1cccc(S(=O)(=O)NCCCNc2nc3cc(C)cc(C)c3cc2C#N)c1	-0.68	1.78	-1.77
Cc1cc(N[C@@H](CC(C)C)C(=O)Nc2ccccc2)nc(Nc2ccccc2)n1	1.17	-0.52	-0.1
COc1cc2nc(N3CCC(CNC(=O)c4ccc(-c5ccc(-c6noc(C)n6)cc5C)cc4)CC3)nc(N)c2cc1OC	8.2	7.8	5.29
CN1CCC(C(=O)N(Cc2ccc(-c3ccc(CNCCc4ccc(S(C)(=O)=O)cc4)cn3)cc2)Cc2cccc(F)c2)CC1	1.69	0.58	0.97
O=C(Nc1ccccc1)c1cccc(Nc2nccc(Nc3ccc(Oc4ccccc4)cc3)n2)c1	0.65	1.07	0.87
CC1(CCc2ccccc2)N=C(N)N=C(N)C1c1ccc(Cl)c(Cl)c1 (stereo not given)	9.55	9.47	8.62
O=C(NCc1ccc(Cl)c(Cl)c1)c1ccc(-c2nc3ccc(Cl)cc3[nH]2)cc1	4.45	9.23	3.4
Cn1nccc1C(=O)NCCNCc1cccc(-c2cccc(-c3nc4cc(C(F)(F)F)ccc4[nH]3)c2)c1	2.84	1.83	0.31
O=C(NCCc1ccccc1)N(Cc1ccccc1-c1cccc(CNCCc2ccccc2)c1)C1CCN(Cc2ccccc2)CC1	2.61	1.06	5.48
CCCC(C)Nc1nc(C)cc(N[C@@H](CC(C)C)C(=O)NC2CCCC2)n1 (stereo not given in full)	2.53	4.34	3.26
CC(C)(C)[C@@H](Nc1ccc(C#N)c2ccccc12)C(=O)NC1(Cc2ccc(O)cc2)CCCC1	0.1	-0.5	0.41
Cn1c(=O)n(C)c2cc(CNCCNc3ccnc4cc(Cl)ccc34)ccc21	2.25	3.88	0.4
CN(C)c1ccc(-c2csc(C(=O)NC3CCN(CCC(C)(C)C)C3)c2)cc1 (stereo not given)	3.05	4.39	2.37
CON(C)C(=O)[C@@H](CCCCNC(=O)OCc1ccccc1)NC(=O)OC(C)(C)C	-0.81	-1.84	-1.83
O=C(/C=C/c1ccc(Cl)c(Cl)c1)NCCCCCN1CC[C@H](NC(=O)Nc2ccc(Oc3ccccc3)cc2)C1	-0.32	-1.24	1.17
Cc1nc2ccc(NC(=O)Nc3ccnc4ccc(C(F)(F)F)cc34)cc2o1	5.89	10.7	5.33
